Screening data (PubChem BioAssay)
Cruzain noTriton: blocks cruzain activity in detergent-free assay; Potency, µM, hits mostly inhibitors; P25779; 200,000 tested, 2.3% active; AID 1476; purified cruzain, Z-FR-AMC fluorescence, no detergent; note: nearly all actives have a fitted effect of over 40% in size
Target sequence (P25779 123-467 limits assumed): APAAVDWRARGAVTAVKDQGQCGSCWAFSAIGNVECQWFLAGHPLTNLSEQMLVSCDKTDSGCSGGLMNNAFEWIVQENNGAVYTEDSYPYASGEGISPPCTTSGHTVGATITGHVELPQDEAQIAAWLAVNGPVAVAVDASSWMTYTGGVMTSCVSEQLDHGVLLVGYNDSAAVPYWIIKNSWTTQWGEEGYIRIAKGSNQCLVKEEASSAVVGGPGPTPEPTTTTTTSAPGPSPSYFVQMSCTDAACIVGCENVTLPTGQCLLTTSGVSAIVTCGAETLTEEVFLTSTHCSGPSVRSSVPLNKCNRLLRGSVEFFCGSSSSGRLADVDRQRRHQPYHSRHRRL
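Detergent-free condition (0.00005% Triton X-100) in acetate buffer pH 5.5 with DTT. 1.5 nM enzyme and compound were pre-mixed 15 min, then 2 uM Z-FR-AMC substrate added; reaction progress from fluorescence change between first and third reads (60 s).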
Cruzain Triton: inhibitors of Trypanosoma cruzi cruzain with detergent. P25779. purified cruzain, Z-FR-AMC fluorescence, 0.01% Triton. Potency, µM, usual class: inhibitors. 200,000 tested, 0.43% active; note: nearly all actives have a fitted effect of over 40% in size
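Enzyme 1.5 nM, Z-FR-AMC 2 uM, NaOAc 100 mM pH 5.5, DTT 5 mM, Triton X-100 0.01%; 15 min RT compound preincubation; kinetic ex360/em450, 60 s delta.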
Each line names hits and unclear results; the compound was inactive in the other large screens; ! = not confirmed by another sample. Hits are enriched below; roughly 2.5% of the tested compounds scored in any of these assays. Calls come from the whole dose curve; as a rule, active = well fitted curve in the direction sought with a large enough effect; inconclusive = small, poorly fitted or top-dose-only effect, or another doubt; inactive = no such curve, though single readings can be large; an effect the other way counts as inactive or inconclusive.

Clc1ccc(CCNC(c2ccc(Cl)cc2)c2nnc(-c3ccccc3)o2)cc1 (stereo not given)	none
COc1ccc(Cl)cc1NC(=O)CSc1nc(N2CCCCC2)nc(N2CCCCC2)n1	Cruzain noTriton 16µM
C1=C(CCNc2ncnc3c2[nH]c2ccccc23)CCCC1	none
COc1ccc(C(C(=O)NC2CCCC2)N(C(=O)c2snc(-c3ccc(F)cc3)c2N)c2ccccc2)cc1 (stereo not given)	Cruzain noTriton 7.9µM
COc1cc(Nc2nc(SCc3ccc(Cl)cc3)nc3ccccc23)cc(OC)c1	Cruzain noTriton inconclusive
CCC1CCCCN1C(=O)CSc1n[nH]c(-c2ccccc2)n1 (stereo not given)	none
COc1ccc2c(c1)c1nnc(SCC(=O)N3CCCCC3C)nc1n2C (stereo not given)	Cruzain Triton 14.1µM
Cc1cc(C)c(CN2C(=O)c3ccccc3S(=O)(=O)c3ccc(C(=O)OCC4CCCO4)cc32)c(C)c1 (stereo not given)	Cruzain noTriton 12.6µM
CCCN(Cc1cc2cccc(C)c2[nH]c1=O)C(=O)c1cccc(Cl)c1	none
COc1cc(OC)c(OC)cc1/C=N/NC(=O)C[n+]1ccccc1	none
CCCC12CN3CC(C)(CN(C1)C3c1ccc(CC)cc1)C2=O (stereo not given)	none
COC(=O)Cn1c(=NC(=O)c2sc3ccccc3c2Cl)sc2cc(S(N)(=O)=O)ccc21	none
CC(C)(C)C(=O)[C@H](C(c1ccccc1)N1CCOCC1)N1CCOCC1 (stereo not given in full)	none
COc1ccccc1Oc1nc2c(c(=O)n(C)c(=O)n2C)n1Cc1cccc(Br)c1	Cruzain noTriton inconclusive
Cc1cc(C)cc(NC(=O)C2CCN(S(=O)(=O)c3ccc4c(c3)oc(=O)n4C)CC2)c1	none
Cc1ccc(S(=O)(=O)c2cc3c(=O)n4ccccc4nc3n(Cc3ccco3)c2=N)cc1C	none
O=C(COc1cc(=O)n2c(n1)SCCC2)c1ccccc1	none
CCOC(=O)C(Cc1ccccc1)C(=O)Nc1ccc(NC(=O)C(Cc2ccccc2)C(=O)OCC)cc1 (stereo not given)	Cruzain noTriton 7.9µM
COCCCn1c(=N)c(C(=O)NCC2CCCO2)cc2c(=O)n3cccc(C)c3nc21 (stereo not given)	Cruzain noTriton inconclusive, Cruzain Triton 25.1µM
Cc1[nH]c2ccccc2c1/C=N/Nc1ccc([N+](=O)[O-])cc1	Cruzain noTriton 25µM
COc1ccc(CNC(=O)C2CCCN(S(=O)(=O)c3ccc4c(ccn4C)c3)C2)c(OC)c1 (stereo not given)	none
CCCCOc1ccc(CNC(=O)c2cnc3sc(N4CCOCC4)nn3c2=O)cc1	none
O=C(CCC1CCCC1)N1CCc2c([nH]c3ccccc23)C1c1ccc(F)cc1 (stereo not given)	Cruzain noTriton inconclusive
COCCCn1c(=N)c(C(=O)NC2CCCC2)cc2c(=O)n3cccc(C)c3nc21	Cruzain noTriton inconclusive
O=C(O)C(Cc1ccccc1)N1C(=O)/C(=C/c2cccc3ccccc23)SC1=S (stereo not given)	Cruzain noTriton inconclusive, Cruzain Triton 31.6µM
COc1cc(Nc2nc(SCc3ccccc3Cl)nc3ccccc23)cc(OC)c1	Cruzain noTriton 16µM
O=C(Cn1c(=O)c2cccn2c2ccc(F)cc21)N1CCN(c2ccccc2)CC1	none
CCc1cccc(NC(c2nnc(-c3ccccc3)o2)c2ccc(F)cc2Cl)c1 (stereo not given)	none
COc1ccc2c(c1)C1=NN(/C(C)=C/C(C)=O)C(c3ccc(F)cc3)C1CC2 (stereo not given)	none
CCN(CC)C(=S)SSC(=S)N(CC)CC	Cruzain noTriton 7.94µM!, Cruzain Triton 15.8µM!
CCCC1=NN2C(=N)/C(=C\c3cc(C)n(-c4cccc(C)c4)c3C)C(=O)N=C2S1	Cruzain noTriton inconclusive
CN(C)CCNC(=O)c1ccc2nc(Cc3ccccc3)oc2c1	none
CC1CC(=O)N(CC(=O)Nc2ccc(OC(F)(F)F)cc2)c2ccccc2S1 (stereo not given)	Cruzain noTriton inconclusive
CC1(C)CC2C1CCC1(C)OC1CCC2(C)O (stereo not given)	none
c1ccc(-c2csc(Nc3ccc4c(c3)OCCO4)n2)cc1	Cruzain noTriton inconclusive
CCSc1nnc(NC(=O)c2csc3c2CCCC3)s1	Cruzain noTriton inconclusive
CC(C)(C)c1ccc(C(=O)Nc2onc3c2CCCC3)cc1	none
Cc1nc(N)sc1-c1csc(NCc2ccccc2)n1	Cruzain noTriton 32µM
COC(=O)c1sc(NC(=O)COc2cccc3ccccc23)nc1C	Cruzain noTriton inconclusive
COc1ccc(-c2nc(SCC(=O)Nc3ccc4c(c3)OCO4)c(-c3ccccc3)[nH]2)cc1	Cruzain noTriton inconclusive
Cc1ccc(S(=O)(=O)N(Cc2nc(-c3cccc(C)c3)no2)C2CCCCC2)cc1	none
COC(=O)c1ccc(-n2c(C)cc(C(=O)COC(=O)CC3Sc4ccccc4NC3=O)c2C)cc1 (stereo not given)	Cruzain noTriton 25µM
Cc1ccc(-c2nc(C(=O)NCc3ccccc3Cl)c3n2CCCCC3)cc1	none
COc1cccc(Cn2c(=O)c(-c3ccccc3)nc3cnc(N(C)C)nc32)c1	none
O=C(CNC(=O)c1ccccc1F)OCC(=O)N1CCCc2ccccc21	Cruzain noTriton 10µM, Cruzain Triton 10µM
COc1ccc(-c2nc3c4ccccc4n(CC(=O)N4CCN(c5ccccc5F)CC4)c(=O)n3n2)cc1	none
COc1cccc(NC(=O)/C(C#N)=C/c2c(C)n(Cc3ccccc3)c3ccccc23)c1	Cruzain noTriton 7.9µM
CCC(Oc1ccccc1F)C(=O)Nc1cc(-c2ccccc2)no1 (stereo not given)	none
COc1cc2c(cc1OC)C(COc1cc(C)cc(C)c1)N(C(=O)C(C)(C)C)CC2 (stereo not given)	Cruzain noTriton inconclusive
COC(=O)c1ccc(-c2ncc(-c3cccc4ccccc34)o2)cc1	Cruzain noTriton inconclusive, Cruzain Triton 20µM
COc1ccccc1C(=O)Nc1ccc(Oc2ncnc3sc(-c4ccccc4)cc23)cc1	Cruzain noTriton 6.3µM
O=c1ccc2cc(S(=O)(=O)Nc3ccc(OC(F)(F)F)cc3)ccc2[nH]1	none
Cc1ccc(/C=C(\C#N)C(=O)Nc2cccc(Cl)c2)o1	Cruzain noTriton 10µM
O=C1/C(=C/c2cccc(F)c2)CSc2sccc21	none
COCCCNC(=O)c1cc2c(=O)n3cccc(C)c3nc2n(C(C)C)c1=N	Cruzain noTriton inconclusive, Cruzain Triton 25µM
CCOCCCNC(=O)Cn1nc(CC)n2c(cc3c(OC)cccc32)c1=O	none
COc1ccc(CNc2ccccc2)cc1Br	none
O=[N+]([O-])c1cccc(-c2ccc(C(=S)N3CCN(c4ccc(F)cc4)CC3)o2)c1	Cruzain noTriton 25µM
CC1=CC(C)(C)N(C(=O)CN2C(=O)c3ccccc3C2=O)c2ccc(C)cc21	none
Cc1ccc(O)c(/C=N/NC(=O)c2[nH]ncc2Br)c1	none
CC1CCC(Nc2ncnc3onc(-c4ccc(Cl)cc4)c23)CC1 (stereo not given)	none
Cc1cccc(S(=O)(=O)c2c(N)n(/N=C/c3ccccc3)c3nc4ccccc4nc23)c1	Cruzain noTriton 4µM
Cc1noc(C)c1-c1nccc(NC2CC2)n1	none
O=C(c1ccc2c(c1)N(Cc1ccccc1F)C(=O)c1ccccc1S2(=O)=O)N1CCC(Cc2ccccc2)CC1	none
N[C@@H](CSC(=O)c1ccccc1)C(=O)O	none
CCOc1ccc(C(=O)Nc2c(C(=O)Nc3ccccc3F)oc3ccccc23)cc1OCC	none
